According to PubChem BioAssay (NCATS):
Records with an inconclusive call do not appear. Values without a mark were called inactive. Active and inactive are the calls of the source. Calls come from the whole dose curve; as a rule, active = well fitted cell-killing curve with a large enough effect; inconclusive = small, poorly fitted or top-dose-only effect, or effect the other way; inactive = no such curve, though single readings can be large or run the other way.

Key:
[1] = Viability qHTS for spleen associated tyrosine kinase inhibitor (SYKi) naive MV4-11 cells (AID 1963823); note: nearly all actives have a fitted effect of over 40% in size
Outline: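 Read-out: CellTiter-Glo luminescence. Exposure: 72 hr, 37 C, 5% CO2, 95% humidity. Cells: MV4-11 without SYK inhibitor history, 500/well, qHTS format.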

[2] = Viability qHTS for spleen associated tyrosine kinase inhibitor (SYKi) drug resistant MV4-11 cells (AID 1963824); note: nearly all actives have a fitted effect of over 35% in size
Outline: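 SYK-inhibitor-resistant MV4-11 AML cells were seeded at 500 per well onto compound and cultured 72 hours (37 °C, 5% CO2). CellTiter-Glo was then added, and after 10 min at room temperature, luminescence gave viability.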
Potency is the fitted concentration of half-maximal effect.

## CCCCCc1ccc(/C=C/[C@H](O)[C@@H](CO)NC)cc1
[1]
  Potency: 11600 nM (active)
[2]
  Potency: 20600 nM (active)

## C=C1C(=O)OC2/C=C(\CO)CC/C=C(\C=O)C(OC)C(OC(=O)C(C)CC)C12 (stereo not drawn)
[1]
  Potency: 10000 nM (active)
[2]
  Potency: 2520 nM (active)

## Cc1cc(C)c(S(=O)(=O)N(Cc2ccc(-c3cccc(S(C)(=O)=O)c3)cc2)Cc2ccc(C(F)(F)F)o2)c(C)c1
[1]
  Potency: inactive
[2]
  Potency: 46.1 nM (active)

## CC(=O)NC1CC(=O)C23C(=O)NC(Cc4c[nH]c5ccccc45)C2C(C)=C(C)C(O)C3/C=C/CC(C)/C=C(/C)C(O)C1O (stereo not drawn)
[1]
  Potency: inactive
[2]
  Potency: inactive

## CC1(C)CC[C@]2(C(=O)O)CC[C@]3(C)C(=CCC4[C@@]5(C)CC[C@H](O[C@@H]6O[C@H](C(=O)O)[C@@H](O)[C@H](O[C@@H]7O[C@H](CO)[C@H](O)[C@H](O)[C@H]7O)[C@H]6O[C@@H]6O[C@H](CO)[C@@H](O)[C@H](O)[C@H]6O)C(C)(C)C5CC[C@]43C)[C@@H]2C1 (stereo partly drawn)
[1]
  viability (% of control): 77.5% [at 4.97 µM]
[2]
  viability, % of control: 75.1% [at 4.97 µM]

## O=C(Nc1ccc2[nH]ncc2c1)C1CCC1
[1]
  Potency: inactive
[2]
  Potency: inactive

## O=C(OC1C=C(CO)C2C(OC3OC(CO)C(O)C(O)C3O)OC=CC12O)c1ccc(O)cc1 (stereo not drawn)
[1]
  Potency: inactive
[2]
  Potency: inactive

## O=S(=O)(NCC1CC1)c1ccc(Nc2nccc(N3CCCc4cc(O)ccc43)n2)cc1
[1]
  Potency: 146 nM (active)
[2]
  Potency: 206 nM (active)

## NS(=O)(=O)c1ccc(N=Nc2c(O)[nH]c3ccc(Br)cc23)cc1
[1]
  Potency: 130 nM (active)
[2]
  Potency: 1030 nM (active)
